# PKM2 act – increases activity of human pyruvate kinase M2; P14618; purified PKM2, Kinase-Glo ATP luminescence, activation; response scale: 0% is enzyme alone, no compound; 260,000 compounds, 0.34% hits; AID 1631; Potency, µM (titrated, usually from 57.5 µM), hits mostly activators; further: nearly all actives have a fitted effect of over 55% in size
#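 Purified hPK-M2 (>95%) run at intermediate activity with 0.1 mM ADP and 0.5 mM PEP in 50 mM imidazole pH 7.2, KCl, MgCl2; 1 h room temperature. ATP formed read by Kinase-Glo luminescence; normalized to uninhibited and no-enzyme controls.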
# TSHR antag – antagonists of human thyroid stimulating hormone receptor; 330,000 compounds, 0.2% hits; AID 504810; TSHR-expressing cells, TSH-stimulated cAMP HTRF, 2 h; hits give low values; P16473; activity change, negative = inhibition, % at 11.5 µM;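 active means activity change below a set negative limit, meaning inhibition stronger than a set level, cut at about -70% in these data; inconclusive means activity change between two set negative limits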
# Target sequence (P16473 whole entry, looked up): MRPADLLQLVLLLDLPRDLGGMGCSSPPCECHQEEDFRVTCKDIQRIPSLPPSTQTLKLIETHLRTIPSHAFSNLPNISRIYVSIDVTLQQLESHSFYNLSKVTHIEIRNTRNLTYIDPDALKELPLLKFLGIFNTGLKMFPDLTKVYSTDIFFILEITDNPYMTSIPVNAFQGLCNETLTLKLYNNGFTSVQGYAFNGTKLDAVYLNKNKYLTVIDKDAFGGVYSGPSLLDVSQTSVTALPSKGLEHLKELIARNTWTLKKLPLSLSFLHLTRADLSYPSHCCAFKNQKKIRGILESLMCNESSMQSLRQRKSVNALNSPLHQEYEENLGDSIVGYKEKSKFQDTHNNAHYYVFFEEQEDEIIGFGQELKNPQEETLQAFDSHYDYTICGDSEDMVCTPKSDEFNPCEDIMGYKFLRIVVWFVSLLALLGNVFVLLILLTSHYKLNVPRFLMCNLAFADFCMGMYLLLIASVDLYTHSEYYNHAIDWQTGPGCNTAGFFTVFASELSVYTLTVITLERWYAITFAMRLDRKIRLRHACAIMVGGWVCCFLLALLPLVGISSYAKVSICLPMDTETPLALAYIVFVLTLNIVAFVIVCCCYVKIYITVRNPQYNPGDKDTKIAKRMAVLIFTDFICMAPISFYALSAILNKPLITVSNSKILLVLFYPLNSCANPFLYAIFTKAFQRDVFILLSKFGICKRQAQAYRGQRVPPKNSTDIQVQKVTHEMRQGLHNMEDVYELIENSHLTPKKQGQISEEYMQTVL
#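 TSHR-expressing cells, 200/well, pre-treated with compound, then stimulated with EC80 TSH (4nM final) for 2 hours at 37 deg C. cAMP measured by competitive HTRF: anti-cAMP cryptate antibody in lysis buffer plus cAMP-d2, read after 30 minutes at room temperature.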
# TCR activator – activates T cell receptor signaling | primary human leukocytes, anti-CD3, IL-2 HTRF, 48 h | Potency, µM (highest dose often 9.22 µM), usual class: activators | 330,000 tested, under 10 active
#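 Primary human leukocytes were stimulated with a-CD3 beads plus compounds for 48 hr without co-stimulation; secreted IL-2 was quantified by HTRF using a-IL-2-K (europium cryptate) and a-IL-2-d2, excited at 320nm with acceptor emission read at 665nm.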
# uPA generation – inhibitors of cell surface uPA generation; cell surface uPA generation assay, qHTS; Potency, µM (series often up to 38.3 µM), usual class: inhibitors; AID 540303; 330,000 compounds, 0.31% hits; active means well fitted inhibition curve with a large enough effect; inconclusive means small, poorly fitted or top-dose-only effect; inactive means no such curve, though single readings can be large or run the other way; tested in mouse RAW 264.7 cells; further: nearly all actives have a fitted effect of over 55% in size
# Numbers stand for hits; i = inactive; ? = inconclusive; nt = no result given; [ ] = dose if it differs, or a comment. Only some compounds are listed: those with a hit (about 0.75% of all), similar ones and a draw of the others. Unless noted, the call rests on the fitted dose curve; in most records, active means well fitted curve in the direction sought with a large enough effect; inconclusive means small, poorly fitted or top-dose-only effect, or another doubt; inactive means no such curve, though single readings can be large; an effect the other way counts as inactive or inconclusive.
SMILES,PKM2 act,TSHR antag,TCR activator,uPA generation
Nc1c(S(=O)(=O)c2ccccc2)c2nc3ccccc3nc2n1C1CC1,i,i,i,i
COc1ccc(C(=O)N[C@H](C(=O)OCn2nnc3ccccc3c2=O)C(C)C)cc1,nt,i,nt,i
Cc1ccc2nc(-c3ccccc3)cn2c1,i,i,i,i
COC(=O)C1CCCN1S(=O)(=O)c1ccc2ccccc2c1 (stereo not drawn),i,-77.6,i,nt
O=C(CSc1n[nH]c(-c2cccnc2)n1)Nc1ccc([N+](=O)[O-])cc1Br,i,i,i,i
COc1ccc(C2=Nn3c([n+](C)c4ccccc43)SC2)cc1,i,i,i,3.5µM
COc1ccccc1NC(=O)CSc1nn2c(=O)c(C)nnc2s1,i,i,i,i
O=C(CN(C(=O)c1csnn1)c1ccc(F)cc1)NCCc1ccccc1,i,i,i,i
COc1ccc(COC2OC[C@]3(C)[C@H]4C5=C(CN3C(=O)OC(C)(C)C)[C@H](C)C(CO)C(CO)C5CC[C@@H]24)cc1 (stereo partly drawn),i,nt,nt,nt
O=C(c1ccc([N+](=O)[O-])o1)N1CCc2ccccc2C1,i,i,i,7.08µM
COc1cc(NC(=O)CSc2nc(=O)n(CCN3CCOCC3)c3c2CCCC3)cc(OC)c1,nt,i,i,i
CCC(=O)Oc1ccc(NC(=O)CSCc2ccccc2)cc1,i,i,i,10µM
Cc1cccc(-n2nnnc2SCn2nnc3ccccc3c2=O)c1,15.8µM,i,i,nt
COc1cccc(NC(=O)CN2C(=O)NC3(CCCc4ccccc43)C2=O)c1 (stereo not drawn),nt,i,i,i
COc1ccc(-c2nn(-c3ccccc3)cc2/C=N/NC(=O)c2ccc3c(c2)OCO3)cc1,i,i,nt,nt
C=CCN1c2ccccc2[C@]23C[C@@H](C(=O)OC)N(S(=O)(=O)c4cccs4)C2=NC(C(=O)OC)=C(C(=O)OC)[C@H]13,i[11.5 µM],nt,nt,nt
COc1ccc(S(=O)(=O)N2CCN(C(=O)COc3ccccc3)CC2)cc1,14.1µM,i,i,i
CCc1nc(NCCc2ccccn2)c2nnn(Cc3ccccc3F)c2n1,25µM,i,i,i
c1ccc(OCc2nn3c(Cn4cnc5ccccc54)nnc3s2)cc1,4.5µM,i,i,i
Cc1nc(C(=O)N2CCCC(N3CCN(c4ccccc4C)CC3)C2)cs1 (stereo not drawn),i,i,i,i
COc1cc(O)c(C(=O)/C=C/c2ccccc2)c(OC)c1,i,i,i,8.91µM
COc1ccc(-n2cc(CNC3CCC(O)CC3)c(-c3cccc(F)c3)n2)cc1 (stereo not drawn),i,i,i,i
CC(C)c1nc(SCC(=O)Nc2ccc([N+](=O)[O-])cc2Br)n[nH]1,?,i,i,i
CCc1sc(C(C2C(=O)CC(C)(C)CC2=O)C2C(=O)CC(C)(C)CC2=O)cc1[N+](=O)[O-],22.4µM,i,i,i
O=C(CSc1ncn[nH]1)Nc1ccc([N+](=O)[O-])cc1Br,7.08µM,i,i,i
SMILES,PKM2 act,TSHR antag,TCR activator,uPA generation
CCCc1nc(NCc2ccccn2)c2nnn(Cc3ccccc3F)c2n1,i,i,i,i
CN(C)c1cc(-c2ccccc2)nc(N)n1,i,i,i,10µM
COc1ccc(C(=O)COC(=O)CCN2C(=O)C3C4C=CC(C5CC45)C3C2=O)cc1 (stereo not drawn),i,i,i,?
COC(=O)CN(c1ccc(C)cc1)S(=O)(=O)c1ccc2c(c1)n(C)c(=O)c(=O)n2C,16µM,-96,i,i
Cc1cc(Cn2nnc3ccccc32)c(O)c(C(C)(C)C)c1,nt,i,i,i
Clc1ccc(-c2cn3ccccc3n2)cc1,i,i,i,8.91µM
FC(F)(F)c1ccc(/C=N/N2CCN(Cc3cccc4ccccc34)CC2)cc1,i,i,i,i
CCc1nc(Sc2nnnn2-c2ccccc2)c2c3c(sc2n1)CCCC3,10µM,i,i,i
Cc1ccc(C(=O)NNS(=O)(=O)c2ccc(F)cc2)cc1,i,i,i,i
c1ccc2c(c1)ncn2Cc1nnc2sc(-c3ccncc3)nn12,8.9µM,i,i,nt
COCCCN1C(=O)C(=O)/C(=C(/O)c2ccc(S(=O)(=O)N3CCOCC3)cc2)C1c1ccc(C(C)C)cc1 (stereo not drawn),nt,i,i,i
CCN1C(=O)c2cccc3c(S(=O)(=O)Nc4ncccc4C)ccc1c23,11.2µM,i,i,i
CCN1C(=O)c2cccc3c(S(=O)(=O)Nc4ccccn4)ccc1c23,?,i,nt,i
CSCC[C@H](N)C(=O)N1CCC(C(=O)N[C@H](C)C(=O)Nc2ccc(C(C)C)cc2)CC1,nt,i,i,i
Fc1ccc(CSc2ncnc3ccccc23)cc1,25.1µM,i,i,i
S=C(c1ccc(-c2ccc(Cl)cc2Cl)o1)N1CCCCC1,i,i,i,i
Cc1ccc2cc(CN(Cc3ccco3)C(=O)NCc3ccccc3)c(=O)[nH]c2c1C,i,i,i,i
CCOc1cc(C(=O)OC(C)C(=O)Nc2ncc(Cl)cc2Cl)ccc1OCC(=O)N1CCOCC1 (stereo not drawn),i,i,i,8.91µM
COC(=O)/C=C/COc1ccccc1[N+](=O)[O-],i,i,i,11.2µM
O=C(Nc1ccc2[nH]ccc2c1)c1ccc(F)cc1,i,i,i,0.891µM
C[C@]12c3[nH]c4ccccc4c3CCN1C(=O)C(CC(=O)NCc1ccco1)C[C@@H]2C(=O)N1CCCCC1 (stereo partly drawn),nt,i,i,6.31µM
CCCCc1nc2c(c3c1C[C@H](C)OC3)CN(S(=O)(=O)c1ccc(C#N)cc1)CC2,i[11.5 µM],nt,nt,nt
CCN1C(=O)c2cccc3c(S(=O)(=O)Nc4nc(C)cs4)ccc1c23,3.98µM,i,i,i
CCOc1ccc(-c2csc(/C(C#N)=C\c3ccc(O)c([N+](=O)[O-])c3)n2)cc1,i,-83.4,i,i
CCCc1cc(=O)oc2c3c(c4c(c12)OC(C)(C)C=C4)OC(C)C(C)C3O (stereo not drawn),i,i,i,1.41µM
SMILES,PKM2 act,TSHR antag,TCR activator,uPA generation
CC(=O)c1sc(NC(=O)CN2C(=O)C3CCCCC3C2=O)nc1-c1ccccc1 (stereo not drawn),nt,i,i,i
S=C(c1ccc(-c2ccc(Br)cc2)o1)N1CCOCC1,12.6µM,i,i,i
Cc1ccc(-c2nc(CN(C)C3CCOC3)c(C)o2)s1 (stereo not drawn),i,i,i,i
COc1ccc(OC)c(NC(=O)COC(=O)CCNc2ccccc2OC)c1,nt,i,i,i
CC(C)c1ccccc1S(=O)(=O)c1cc(N)c2ncccc2c1[N+](=O)[O-],i,nt,nt,nt
Cn1c(N)c(S(=O)(=O)c2ccc(Br)cc2)c2nc3ccccc3nc21,25.1µM,i,i,i
CCN(CC)C(=O)Cn1c(=O)n(-c2ccccc2)c(=O)c2sccc21,i,-80.9,i,i
CNc1nc(-c2ccc3c(c2)CCN3C(=O)c2cccc(F)c2)cs1,i,i,i,7.1µM
O=C(Nc1ncc(S(=O)(=O)c2ccc([N+](=O)[O-])cc2)s1)c1cccc2ccccc12,i,-82.2,i,i
O=C(CCc1ccccc1)NCC(c1ccco1)N1CCc2ccccc21 (stereo not drawn),nt,i,i,3.16µM
Nc1nc(SCC(=O)C23CC4CC(CC(C4)C2)C3)n[nH]1,i,-76.2,i,i
CS(=O)(=O)N1CCN(C(=O)COc2ccc3ccccc3c2)CC1,i,i,i,i
COc1ccc(S(=O)(=O)N2CCN(C(=O)COc3ccc4c(C)cc(=O)oc4c3)CC2)cc1,14.1µM,i,i,i
O=C(Nc1ccc(-c2cn3ccccc3n2)cc1)c1ccc(Cl)cc1,i,i,i,i
